Several values for one entry are separate records, joined by “and”; a condition that tells them apart may be missing. Equal entries are not always repeated. Records with an inconclusive call do not appear. Activity calls are given as the source filed them. The call rests on the fitted dose curve; in most records, active means well fitted curve in the direction sought with a large enough effect; inconclusive means small, poorly fitted or top-dose-only effect, or another doubt; inactive means no such curve, though single readings can be large; an effect the other way counts as inactive or inconclusive.
How the values were obtained:
[1] = Quantitative highthroughput screen to assess conditional lethalithy of NOMO1 cells grown in RPMI1640 with untreated serum (RPMI+s) (AID 1963876); further: nearly all actives have a fitted effect of over 35% in size; further: potency means the concentration at half of the fitted maximal effect;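 on viability: 100% = DMSO wells and 0% = empty wells without cells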
In short: (§1)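 Each medium arm—HPLM with 10% dialyzed FBS, or RPMI1640 with 5 mM glucose and 10% untreated or dialyzed FBS—was screened against an 11-point, 3-fold compound titration for 48 h at 37 °C, with CellTiter-Glo luminescence as endpoint.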

[2] = Quantitative highthroughput screen to assess conditional lethalithy of P12 Ichikawa cells grown in Human Plasma-Like Medium with dialyzed fetal bovine serum (HPLM+ds) (AID 1963879); settings: Potency: viability; further: nearly all actives have a fitted effect of over 35% in size; further: potency means the concentration at half of the fitted maximal effect; on viability: series mostly up to about 46 µM
In short: as §1

[3] = Quantitative highthroughput screen to assess conditional lethalithy of P12 Ichikawa cells grown in RPMI1640 with dialyzed fetal bovine serum (RPMI+ds) (AID 1963880); settings: Potency: P12-Ichikawa viability; further: nearly all actives have a fitted effect of over 35% in size; further: potency means the concentration at half of the fitted maximal effect;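 on viability: 100% = DMSO wells and 0% = empty wells on each plate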
In short: as §1

[4] = Quantitative highthroughput screen to assess conditional lethalithy of P12 Ichikawa cells grown in RPMI1640 with untreated serum (RPMI+s) (AID 1963881); settings: Potency: viability; further: nearly all actives have a fitted effect of over 35% in size; further: potency means the concentration at half of the fitted maximal effect;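 on viability: series mostly up to about 46 µM; 100% = DMSO wells and 0% = empty wells without cells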
In short: as §1

[5] = Quantitative highthroughput screen to assess conditional lethalithy of SEM cells grown in Human Plasma-Like Medium with dialyzed fetal bovine serum (HPLM+ds) (AID 1963882); further: nearly all actives have a fitted effect of over 35% in size; further: potency means the concentration at half of the fitted maximal effect; on viability: series mostly up to about 46 µM
In short: as §1

[6] = Quantitative highthroughput screen to assess conditional lethalithy of SEM cells grown in RPMI1640 with unreated serum (RPMI+s) (AID 1963883); further: nearly all actives have a fitted effect of over 35% in size; further: potency means the concentration at half of the fitted maximal effect;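 on viability: 100% = DMSO wells and 0% = empty wells without cells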
In short: as §1

[7] = Quantitative highthroughput screen to assess conditional lethalithy of SEM cells grown in RPMI1640 with dialyzed fetal bovine serum (RPMI+ds) (AID 1963884); further: nearly all actives have a fitted effect of over 35% in size; further: potency means the concentration at half of the fitted maximal effect;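 on viability: series mostly up to about 46 µM; 100% = DMSO control wells and 0% = empty wells without cells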
In short: as §1

[8] = Quantitative highthroughput screen to assess conditional lethalithy of NOMO1 cells grown in Human Plasma-Like Medium with dialyzed fetal bovine serum (HPLM+ds) (AID 1963878); further: nearly all actives have a fitted effect of over 35% in size; further: potency means the concentration at half of the fitted maximal effect;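 on viability: 100% = DMSO wells and 0% = empty wells on each plate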
In short: as §1

[9] = Cellular viability qHTS for adrenocortical cancer (ACC) cell line NCI-H295R (AID 1963990); further: nearly all actives have a fitted effect of over 60% in size; further: potency means the concentration at half of the fitted maximal effect;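 on activity change, negative = viability loss: 0% = DMSO only wells and -100% = full killing with cytotoxic reference compound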
In short: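 Readout: CellTiter-Glo luminescence, 20 min RT. Exposure: 48 h, 37C/5% CO2. Cells: NCI-H295R, ITS-DMEM serum-free. Range: up to 46 uM. Analysis: 4PL fit, IC50 plus efficacy.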

[10] = Cellular viability qHTS for adrenocortical cancer (ACC) cell line SW-13 (AID 1963989); settings: SW-13 ACC cells viability, CellTiter-Glo, 48 h; activity (max response): stronger effect = lower value;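 further: cells grown in serum-free medium with ITS supplement; on the % scale 0 is the no-effect control and ±100 the full control effect; nearly all actives have a fitted effect of over 65% in size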
In short: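 Compound titrations (up to 46 uM final, in DMSO) were applied to SW-13 cells for 48 h at 37C/5% CO2. Reading used CellTiter-Glo after 20 min at room temperature; fitted curves yielded IC50 and efficacy.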

[11] = Quantitative highthroughput screen to assess conditional lethalithy of NOMO1 cells grown in RPMI1640 with dialyzed fetal bovine serum (RPMI+ds) (AID 1963877); further: nearly all actives have a fitted effect of over 30% in size; further: potency means the concentration at half of the fitted maximal effect;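 on viability: series mostly up to about 46 µM; 100% = DMSO control wells and 0% = empty wells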
In short: as §1

COc1cc(NC(=O)c2ccc(-c3ccc(Cl)cc3)o2)cc(OC)c1
inactive: Potency [2] | Potency [3] | Potency [4] | Potency [5] | Potency [6] | Potency [7]
active: Potency [1] 1870 nM

O=C(CCc1ccc(O)cc1)c1c(O)cc(O)cc1O[C@@H]1O[C@H](CO)[C@H](O)[C@H](O)[C@H]1O
inactive: Potency [1] | Potency [2] | Potency [3] | Potency [4] | Potency [5] | Potency [6]

CNC(=O)c1ccccc1Sc1ccc2c(C=Cc3ccccn3)n[nH]c2c1
active: Potency [1] 2350 nM | Potency [8] 4180 nM | Potency [2] 7430 nM | Potency [6] 5260 nM | Potency [7] 4690 nM

CCOC(=O)C1=C(C)NC(=S)NC1c1cccc(O)c1 (stereo not drawn)
active: Potency [1] 148 nM | Potency [8] 235 nM | Potency [3] 296 nM | Potency [4] 148 nM | Potency [5] 74.3 nM | Potency [6] 132 nM | Potency [7] 166 nM
inactive: Potency [9]

CC(=O)Oc1cc2c(s1)CCN(C(C(=O)C1CC1)c1ccccc1F)C2 (stereo not drawn)
active: Potency [1] 14800 nM | Potency [8] 4690 nM | Potency [5] 18700 nM
inactive: activity (max response) [10] -22.6% and -6.86% | Potency [9]

CO[C@@H](C(=O)N1Cc2[nH]nc(NC(=O)c3ccc(N4CCN(C)CC4)cc3)c2C1)c1ccccc1
active: Potency [1] 148 nM | Potency [8] 46.9 nM | Potency [5] 132 nM | Potency [6] 74.3 nM | Potency [7] 83.3 nM

COc1ccc2c3n(c(=NC(=O)c4cccnc4)nc2c1OC)CCN3
inactive: Potency [1] | activity (max response) [10] 2.77% | activity change, negative = viability loss [9] -25.5% [at 3.81 µM]
active: Potency [8] 7430 nM | Potency [5] 20900 nM | Potency [7] 9350 nM

CC[C@]1(O)C[C@H]2CN(CCC3=c4ccccc4=N[C]3[C@@](C(=O)OC)(c3cc4c(cc3OC)N(C)[C@H]3[C@@](O)(C(N)=O)[C@H](O)[C@]5(CC)C=CCN6CC[C@]43[C@@H]65)C2)C1
active: Potency [1] 93.5 nM | Potency [8] 14.8 nM | Potency [2] 83.3 nM | Potency [3] 132 nM | Potency [5] 118 nM | Potency [6] 59 nM | Potency [7] 118 nM

N#CC(=C(N)Sc1ccccc1N)C(C#N)=C(N)Sc1ccccc1N
inactive: Potency [1] | Potency [2] | Potency [3] | Potency [4]

CC(=O)OCC(=O)[C@@]1(O)[C@H](C)C[C@H]2[C@@H]3C=C(C)C4=Cc5c(cnn5-c5ccccc5)C[C@]4(C)[C@@H]3[C@@H](O)C[C@@]21C
inactive: Potency [1] | Potency [8] | activity (max response) [10] 3.11%
active: Potency [7] 14.8 nM | Potency [9] 25100 nM

COC(=O)[C@@H]1[C@H]2C[C@@H]3c4[nH]c5ccccc5c4CCN3C[C@@H]2CC[C@@H]1O
active: Potency [1] 526 nM | Potency [2] 2960 nM | Potency [3] 5260 nM | Potency [4] 3320 nM
inactive: Potency [5] | Potency [6]

CC[C@]12C=CCN3CC[C@@]4(c5cc([C@@]6(C(=O)OC)C[C@H]7C[C@@H](C(C)(F)F)CN(Cc8c6[nH]c6ccccc86)C7)c(OC)cc5N(C)[C@H]4[C@@](O)(C(=O)OC)[C@H]1OC(C)=O)[C@@H]32
active: Potency [1] 33.2 nM | Potency [2] 37.2 nM | Potency [3] 74.3 nM | Potency [4] 26.4 nM | Potency [5] 29.6 nM | Potency [6] 18.7 nM | Potency [7] 33.2 nM

C[C@H]1O[C@@H](n2cc(F)c(=O)[nH]c2=O)[C@H](O)[C@H]1O
inactive: Potency [1] | Potency [2] | Potency [3] | Potency [4]

Cn1cc(C=CC(=O)c2cccc(F)c2)cc1C=CC(=O)NO
inactive: Potency [1] | Potency [8] | Potency [2] | Potency [4] | Potency [5] | Potency [6] | Potency [7]

CCOC(=O)[C@H]1O[C@H]1C(=O)N[C@@H](CC(C)C)C(=O)NCCC(C)C
inactive: Potency [2] | Potency [3] | Potency [4] | Potency [5] | Potency [6] | Potency [7]
active: Potency [1] 23500 nM

C=C1C(=O)OC2C=C(C)CCC=C(C)CCC12 (stereo not drawn)
active: Potency [7] 23500 nM
inactive: Potency [1]

FC(F)(F)c1ccc(C=Cc2nc(COc3ccc(CCCCn4ccnn4)cc3)co2)cc1
inactive: Potency [5]
active: Potency [1] 2350 nM | Potency [2] 935 nM | Potency [7] 9.3 nM

COc1cc2c(cc1OC)CN(CCc1ccc(NC(=O)c3cccc4c(=O)c5cccc(OC)c5[nH]c34)cc1)CC2
active: Potency [1] 4690 nM | Potency [2] 1180 nM | Potency [3] 2960 nM | Potency [4] 3720 nM | Potency [5] 4180 nM | Potency [6] 1050 nM | Potency [7] 935 nM
inactive: activity (max response) [10] -3.54% | Potency [9]

O=C(O)c1ccc(-c2cc3cccnc3c(-c3ccc4nonc4c3)n2)cc1
inactive: Potency [1] | Potency [2] | Potency [4]

CCC(=C(c1ccccc1)c1ccc(OCCN(C)C)cc1)c1ccccc1
active: Potency [5] 23500 nM
inactive: Potency [1] | Potency [2]

O=C(C=CC#Cc1cccc(NS(=O)(=O)c2ccccc2)c1)NO
active: Potency [11] 3320 nM | Potency [8] 3320 nM | Potency [2] 2350 nM | Potency [3] 2090 nM | Potency [4] 2090 nM | Potency [5] 2640 nM | Potency [6] 2960 nM | Potency [7] 2350 nM

O=C(C=Cc1c(C(=O)O)[nH]c2cc(Cl)cc(Cl)c12)Nc1ccccc1
inactive: Potency [11] | Potency [8] | Potency [2] | Potency [3] | Potency [4]
